According to PubChem BioAssay AID1159580 (chemical genetic matrix, 2015):
Where “and” joins values, the source holds several entries; their conditions need not be identical. Equal entries are not always repeated. Hit rate of the full screen: of about 5,500 compounds, about 2,000 (36%) were called active. Another 18% or so got no clear call; they are omitted. Cut-off read from the data, not from the text of the source: active = normalized growth mostly below about 0.91 (no sharp cut-off); inconclusive = no clear call, values can overlap the other calls; inactive = mostly above about 0.92. The list shows a part of the results.

Experiment: chemical genetic growth profiling, strain panel (AID 1159580);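 note: tested at 20 µM; growth read once vehicle control cultures reached saturation at 30 °C; 1 = growth at the plate median or of vehicle wells; lower values mean less growth of the strain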
Settings: S. cerevisiae deletion strains, growth OD

Measured: normalized growth

O=c1[nH]c(=O)n(C2C[C@@H](O)[C@@H](CO)O2)cc1F (stereo partly drawn)
inactive: locus YAL013W, strain DEP1, hits give low values 1.04 | locus YAL021C, strain ccr4, hits give low values 1.01 | locus YAL026C, strain drs2, hits give low values 0.996 | locus YAL030W, strain snc1, hits give low values 0.992 | locus YBL061C, strain skt5, hits give low values 0.987 | locus YBR009C, strain hhf1, hits give low values 1 | locus YBR021W, strain FUR4, hits give low values 1 | locus YBR023C, strain chs3, hits give low values 1 | locus YBR171W, strain sec66, hits give low values 0.993 | locus YBR229C, strain ROT2, hits give low values 1 | locus YBR231C, strain swc5, hits give low values 1 | locus YBR279W, strain paf1, hits give low values 1.01 | locus YCL011C, strain gbp2, hits give low values 1.01 | locus YCL016C, strain dcc1, hits give low values 0.994 | locus YCL029C, strain bik1, hits give low values 1.01 | locus YCL061C, strain MRC1, hits give low values 0.996 | locus YCL069W, strain vba3, hits give low values 0.987 | locus YCR088W, strain abp1, hits give low values 0.986 | locus YDL005C, strain med2, hits give low values 0.992 | locus YDL035C, strain GPR1, hits give low values 0.99 | locus YDL040C, strain nat1, hits give low values 1.01 | locus YDL074C, strain BRE1, hits give low values 1.04 | locus YDL101C, strain DUN1, hits give low values 1.03 | locus YDL185W, strain tfp1, hits give low values 1.01 | locus YDL192W, strain arf1, hits give low values 1.02 | locus YDR001C, strain nth1, hits give low values 0.979 | locus YDR069C, strain doa4, hits give low values 0.998 | locus YDR101C, strain arx1, hits give low values 1.01 | locus YDR137W, strain rgp1, hits give low values 0.989 | locus YDR159W, strain sac3, hits give low values 0.992 | locus YDR162C, strain NBP2, hits give low values 0.993 | locus YDR195W, strain ref2 0.984 | locus YDR297W, strain sur2, hits give low values 0.998 | locus YDR318W, strain mcm21, hits give low values 1.01 | locus YDR334W, strain swr1, hits give low values 0.97 | locus YDR335W, strain msn5, hits give low values 1.01 | locus YDR388W, hits give low values 1.01 | locus YDR392W, strain spt3, hits give low values 0.994 | locus YDR502C, strain sam2, hits give low values 1.01 | locus YEL003W, strain gim4, hits give low values 0.989 | locus YEL037C, strain rad23, hits give low values 0.993 | locus YEL061C, strain CIN8 (second series), hits give low values 0.981 | locus YEL061C, strain CIN8, hits give low values 1.01 | locus YER015W, strain faa2, hits give low values 0.998 | locus YER016W, strain bim1, hits give low values 1.01 | locus YER110C, hits give low values 1.02 | locus YER111C, strain swi4, hits give low values 0.996 | locus YER155C, strain BEM2 (second series), hits give low values 1.01 | locus YER155C, strain BEM2, hits give low values 1.01 | locus YER167W, strain BCK2, hits give low values 1 | locus YFR010W, strain ubp6, hits give low values 1.01 | locus YGL078C, strain dbp3, hits give low values 1 | locus YGL086W, strain mad1, hits give low values 1.01 | locus YGL167C, strain pmr1, hits give low values 0.996 | locus YGL173C, strain kem1, hits give low values 1.01 | locus YGL227W, strain vid30, hits give low values 0.979 | locus YGL240W, strain doc1, hits give low values 0.972 | locus YGL248W, strain PDE1, hits give low values 1.03 | locus YGL253W, strain hxk2, hits give low values 1 | locus YGR078C, strain PAC10, hits give low values 1.03 | locus YGR135W, strain pre9, hits give low values 1.01 | locus YGR252W, strain gcn5, hits give low values 1.01 | locus YHR013C, strain ard1, hits give low values 1.01 | locus YHR027C, strain rpn1, hits give low values 0.98 | locus YHR030C, strain SLT2, hits give low values 1 and 0.982 | locus YHR079C, strain IRE1 (second series), hits give low values 1.02 | locus YHR079C, strain IRE1, hits give low values 0.965 | locus YHR094C, strain hxt1, hits give low values 1.02 | locus YHR129C, strain ARP1, hits give low values 1.01 | locus YHR142W, strain chs7, hits give low values 0.985 | locus YHR200W, strain rpn10, hits give low values 1.01 | locus YIL066C, strain RNR3, hits give low values 0.988 | locus YIL073C, strain SPO22, hits give low values 1.04 | locus YIL125W, strain kgd1, hits give low values 1.02 | locus YIR030C, strain dcg1, hits give low values 1.01 | locus YJL092W, strain hpr5, hits give low values 0.971 | locus YJL095W, strain BCK1 (second series), hits give low values 1.01 | locus YJL095W, strain BCK1, hits give low values 1.06 and 0.975 | locus YJL115W, strain asf1, hits give low values 0.982 | locus YJL129C, strain trk1, hits give low values 0.963 | locus YJL134W, strain LCB3, hits give low values 1.01 | locus YJL154C, strain vps35, hits give low values 0.993 | locus YJL164C, strain tpk1, hits give low values 1 | locus YJL166W, strain qcr8, hits give low values 1.01 | locus YJL168C, strain set2, hits give low values 1.01 | locus YJL187C, strain SWE1 (second series), hits give low values 1.05 | locus YJL187C, strain SWE1, hits give low values 0.994 | locus YJR043C, strain POL32, hits give low values 0.975
